# Measured values: PubChem BioAssay (Tox21)
# A number with no mark means an inactive call. Results filed as inconclusive are left out. Entries that show only a call come without a potency. The source made the active and inactive calls. Unless noted, the call rests on the fitted dose curve; in most records, active means well fitted curve in the direction sought with a large enough effect in the repeat runs; inconclusive means weak or mixed curves; inactive means no such curve, though single readings can be large; an effect the other way counts as inactive or inconclusive.
# Legend:
# [1] = qHTS assay to identify small molecule agonists of the estrogen receptor alpha (ER-alpha) signaling pathway in the presence of an antagonist - cell viability counter screen (AID 1259386);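 further: series mostly up to about 92 µM; cells exposed to compounds for 22 h at 37 °C before the viability read; nearly all actives have a fitted effect of over 30% in size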
# Method in brief: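 Using estrogen-depleted VM7Luc4E2 cells, the 15-concentration compound series was applied together with 10.0nM ICI-182,780 and incubated 22hr at 37C/5% CO2. Cell viability was then scored by CellTiter-Fluor.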
# [2] = target: Progesterone receptor (Homo sapiens) (UniProt P06401); test: qHTS assay to identify small molecule agonists of the progesterone receptor (PR) signaling pathway (AID 1346784; calls by dose curve; further: nearly all actives have a fitted effect of over 30% in size)
# Method in brief: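 Cells (PR-UAS-bla HEK 293T, GripTite) were plated in assay medium containing 2% charcoal-stripped FBS and incubated 6 hr. Test compounds in DMSO were added for 16 hr at 37C. FRET substrate was then loaded for 2 hr at room temperature before fluorescence reading.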
# [3] = qHTS assay to identify small molecule antagonists of the progesterone receptor (PR) signaling pathway - cell viability counter screen (AID 1346798); further: series mostly up to about 92 µM; nearly all actives have a fitted effect of over 50% in size
# Method in brief: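 Counter screen for cytotoxicity: viability of PR-UAS-bla HEK293T cells was measured with CellTiter-Glo luminescence following 16 hr compound exposure in the presence of R5020.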
# [4] = qHTS assay to identify small molecule agonists of the progesterone receptor (PR) signaling pathway - cell viability counter screen (AID 1346799; calls by dose curve; further: nearly all actives have a fitted effect of over 45% in size)
# Method in brief: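 Cells (PR-UAS-bla HEK293T) are plated at 3,000/well in 2% charcoal-stripped FBS medium, rested 6 hr, dosed and incubated 16 hr at 37C. CellTiter-Glo is then added and luminescence measured after 30 min at room temperature.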
# [5] = qHTS assay to identify small molecule antagonists of the TGF-beta/Smad signaling pathway - cell viability counter screen (AID 1346824); further: nearly all actives have a fitted effect of over 50% in size
# Method in brief: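 SBE-bla HEK 293T cells were plated overnight at 37 C, then given compounds in DMSO plus TGF-beta1 (added as 0.25 ng/mL solution) for 5 hr. After the bla read, CellTiter-Glo was added to the same wells and luminescence read after 30 min at room temperature.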
# [6] = qHTS assay to identify small molecule agonists of the TGF-beta/Smad signaling pathway - cell viability counter screen (AID 1346829); further: top concentration of the series differs between compounds; nearly all actives have a fitted effect of over 45% in size
# Method in brief: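 Tox21 qHTS format: SBE-bla HEK 293T cells treated with DMSO-dissolved compounds for 5 hr; CellTiter-Glo luminescence after 30 min at room temperature.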
# [7] = qHTS assay to identify small molecule agonists of the TGF-beta/Smad signaling pathway (AID 1346859; active means well fitted activation curve with a large enough effect in the signal ratio in the repeat runs, not every such curve was filed as active; the % refers to the signal ratio; further: series mostly up to about 77 µM)
# Method in brief: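 Reporter line: HEK 293T with stably integrated SBE-controlled beta-lactamase. Compound exposure lasts 5 hr at 37 C and 5% CO2; substrate loading follows for 2 hr at room temperature, with emission read at 460 and 530 nm.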
# [8] = target: Thyrotropin-releasing hormone receptor (Homo sapiens) (UniProt P34981); test: qHTS assay to identify small molecule antagonists of the thyrotropin-releasing hormone receptor (TRHR) signaling pathway (AID 1346877; active means well fitted inhibition curve with a large enough effect in the repeat runs, not every such curve was filed as active; further: series mostly up to about 51 µM)
# Method in brief: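 Calcium signal in dye-loaded TRHR/HEK293 cells; compounds added 5 min before TRH (1 nM final); fluorescence monitored 3 min at 1 s steps.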
# [9] = target: Thyrotropin-releasing hormone receptor (Homo sapiens) (UniProt P34981); test: qHTS assay to identify small molecule agonists of the thyrotropin-releasing hormone receptor (TRHR) signaling pathway (AID 1346891; calls by dose curve;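 further: HEK293 cells expressing TRHR with calcium dye readout; series mostly up to about 58 µM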)
# Method in brief: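 Cells: TRHR-Hek293, seeded and incubated 18 h. Dye loading: 2 h at 37 °C. Compound added from DMSO stock by pin tool. Read-out: kinetic calcium fluorescence over 3 min.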
# [10] = Human pregnane X receptor (PXR) small molecule agonists, qHTS cell viability counter screen (AID 1346977); further: nearly all actives have a fitted effect of over 50% in size
# Method in brief: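 Cytotoxicity counter screen run in the same wells as the PXR luciferase assay, using PXR-Luc HepG2 cells in charcoal-stripped serum medium. Viability: CellTiter-Fluor fluorescence after 24hr compound treatment.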
# [11] = Caspase-3/7 induction in HepG2 cells by small molecules, qHTS assay (AID 1346978); further: nearly all actives have a fitted effect of over 15% in size
# Method in brief: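 Wild-type HepG2 cells (2,000/well) were settled 5 h at 37 C, 5% CO2, then exposed to compounds in DMSO for 17 h. Caspase-3/7 activity was read by luminescence 30 min after adding Caspase-Glo 3/7 reagent at room temperature.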
# [12] = Caspase-3/7 induction in CHO-K1 cells by small molecules, qHTS cell viability counter screen (AID 1346979); further: nearly all actives have a fitted effect of over 35% in size
# Method in brief: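 Cytotoxicity counter screen run in parallel with the caspase-3/7 assay: CHO-K1 cells, 16hr compound treatment at 37C, then CellTiter-Fluor for 1hr before fluorescence reading.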
# [13] = Caspase-3/7 induction in CHO-K1 cells by small molecules, qHTS assay (AID 1346980); further: nearly all actives have a fitted effect of over 15% in size
# Method in brief: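 Wild-type cells were seeded at 1,500 per well and settled 5 hr at 37 C, 5% CO2, then exposed to DMSO-dissolved compounds for 17 hr. Caspase-Glo 3/7 reagent was added, and luminescence was read after 30min at room temperature.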
# [14] = Caspase-3/7 induction in HepG2 cells by small molecules, qHTS cell viability counter screen (AID 1346981); further: series mostly up to about 92 µM; nearly all actives have a fitted effect of over 30% in size
# Method in brief: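 After a 5-hr attachment period at 37 C and 5% CO2, wild-type HepG2 cells received compounds in DMSO. Sixteen hours later CellTiter-Fluor was dispensed and the fluorescent signal quantified after a further hour.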
# [15] = target: Progesterone receptor (Homo sapiens) (UniProt P06401); test: qHTS assay to identify small molecule antagonists of the progesterone receptor (PR) signaling pathway (AID 1346795; active means well fitted inhibition curve with a large enough effect in the signal ratio in the repeat runs, not every such curve was filed as active; the % refers to the signal ratio)
# Method in brief: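 Antagonist mode: compounds tested against 1 nM (final) promegestone stimulation in HEK293T cells expressing PR-UAS-bla reporter, 16 hr at 37C, 5% CO2; beta-lactamase activity detected via B/G FRET substrate after 2 hr at room temperature.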
# [16] = target: Nuclear receptor subfamily 1 group I member 2 (Homo sapiens) (UniProt O75469); test: Human pregnane X receptor (PXR) small molecule agonists, qHTS assay (AID 1346982); further: nearly all actives have a fitted effect of over 35% in size; further: potency means the concentration at half of the fitted maximal effect
# Method in brief: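 Tox21 qHTS; PXR-Luc HepG2; compounds pinned from DMSO; 24 hr, 37 C; ONE-Glo luciferase detection, 30 min room temperature.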
# [17] = target: Nuclear receptor subfamily 1 group I member 2 (Rattus norvegicus) (UniProt Q9R1A7); test: Rat pregnane X receptor (rPXR) activation by small molecules, qHTS assay (AID 1346983); details: rPXR luciferase reporter cells, One-Glo luminescence, 24 h; max activation: hits give high values; further: nearly all actives have a fitted effect of over 20% in size
# Method in brief: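 Cell-based rPXR luciferase reporter assay, 2,000 cells per well, rested 5hr at 37 C before compound addition in DMSO, then 24 hr at 37 C. One-Glo reagent was added and luminescence read after 30 min at room temperature.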
# Chain of Progesterone receptor (Homo sapiens) (P06401 whole entry, looked up): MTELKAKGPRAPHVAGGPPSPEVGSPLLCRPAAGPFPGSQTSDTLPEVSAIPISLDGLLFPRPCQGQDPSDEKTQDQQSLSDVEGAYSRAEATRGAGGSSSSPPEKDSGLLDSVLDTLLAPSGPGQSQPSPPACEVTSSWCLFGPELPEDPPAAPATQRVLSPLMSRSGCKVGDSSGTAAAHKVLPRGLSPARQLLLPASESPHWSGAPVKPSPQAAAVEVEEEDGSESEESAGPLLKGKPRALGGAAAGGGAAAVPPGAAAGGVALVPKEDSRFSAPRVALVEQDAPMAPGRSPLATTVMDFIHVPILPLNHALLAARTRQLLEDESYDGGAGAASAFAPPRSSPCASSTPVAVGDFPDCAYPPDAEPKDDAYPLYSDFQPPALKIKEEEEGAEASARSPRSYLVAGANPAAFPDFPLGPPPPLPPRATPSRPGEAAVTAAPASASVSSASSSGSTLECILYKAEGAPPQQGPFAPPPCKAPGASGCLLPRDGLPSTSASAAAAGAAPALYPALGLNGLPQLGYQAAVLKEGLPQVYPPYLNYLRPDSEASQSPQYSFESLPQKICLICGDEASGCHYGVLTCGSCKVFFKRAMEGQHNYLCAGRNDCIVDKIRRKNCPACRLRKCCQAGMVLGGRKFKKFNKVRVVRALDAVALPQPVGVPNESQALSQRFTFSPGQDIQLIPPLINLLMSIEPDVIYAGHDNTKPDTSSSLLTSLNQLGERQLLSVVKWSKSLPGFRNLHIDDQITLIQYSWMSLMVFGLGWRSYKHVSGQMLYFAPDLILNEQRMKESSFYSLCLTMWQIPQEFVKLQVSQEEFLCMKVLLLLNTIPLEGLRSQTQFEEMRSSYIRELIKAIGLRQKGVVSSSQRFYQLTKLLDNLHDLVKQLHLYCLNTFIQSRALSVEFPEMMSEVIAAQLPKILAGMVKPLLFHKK
# Chain of Nuclear receptor subfamily 1 group I member 2 (Homo sapiens) (O75469 whole entry, looked up): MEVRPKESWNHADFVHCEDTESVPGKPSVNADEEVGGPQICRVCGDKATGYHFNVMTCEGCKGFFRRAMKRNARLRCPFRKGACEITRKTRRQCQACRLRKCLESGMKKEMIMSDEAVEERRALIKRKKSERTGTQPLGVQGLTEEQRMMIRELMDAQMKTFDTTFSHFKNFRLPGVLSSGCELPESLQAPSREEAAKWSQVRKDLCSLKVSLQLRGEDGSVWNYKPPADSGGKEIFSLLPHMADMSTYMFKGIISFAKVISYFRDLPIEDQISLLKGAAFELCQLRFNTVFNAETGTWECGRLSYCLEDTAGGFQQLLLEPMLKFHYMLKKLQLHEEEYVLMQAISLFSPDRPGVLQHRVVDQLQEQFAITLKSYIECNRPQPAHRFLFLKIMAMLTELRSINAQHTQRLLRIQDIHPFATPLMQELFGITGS
# Chain of Thyrotropin-releasing hormone receptor (Homo sapiens) (P34981 whole entry, looked up): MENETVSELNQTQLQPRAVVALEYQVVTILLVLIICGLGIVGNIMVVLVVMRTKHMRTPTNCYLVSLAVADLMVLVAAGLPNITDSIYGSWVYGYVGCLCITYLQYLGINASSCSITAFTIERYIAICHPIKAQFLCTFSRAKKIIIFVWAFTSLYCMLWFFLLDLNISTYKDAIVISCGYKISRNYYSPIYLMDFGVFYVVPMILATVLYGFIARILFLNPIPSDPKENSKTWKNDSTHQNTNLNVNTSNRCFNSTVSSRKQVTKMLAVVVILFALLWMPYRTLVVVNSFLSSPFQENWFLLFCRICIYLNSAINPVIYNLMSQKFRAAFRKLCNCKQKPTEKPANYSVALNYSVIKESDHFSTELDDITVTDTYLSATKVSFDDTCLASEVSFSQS
# Chain of Nuclear receptor subfamily 1 group I member 2 (Rattus norvegicus) (Q9R1A7 whole entry, looked up): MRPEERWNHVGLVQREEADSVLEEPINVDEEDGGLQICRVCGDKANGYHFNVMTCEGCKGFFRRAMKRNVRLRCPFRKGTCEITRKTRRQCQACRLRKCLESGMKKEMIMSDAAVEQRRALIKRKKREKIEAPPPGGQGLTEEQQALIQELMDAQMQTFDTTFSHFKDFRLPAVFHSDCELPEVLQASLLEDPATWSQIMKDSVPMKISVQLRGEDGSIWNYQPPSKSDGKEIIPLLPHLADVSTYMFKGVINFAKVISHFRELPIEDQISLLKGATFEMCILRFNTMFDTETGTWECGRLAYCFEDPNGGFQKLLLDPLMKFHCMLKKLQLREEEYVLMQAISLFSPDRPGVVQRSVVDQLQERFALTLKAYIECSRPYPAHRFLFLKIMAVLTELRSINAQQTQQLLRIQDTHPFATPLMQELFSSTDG
SMILES,outcome [1],Potency [2],Potency [3],Potency [4],outcome [5],outcome [6],outcome [7],outcome [8],outcome [9],Potency [10],outcome [11],Potency [12],outcome [13],outcome [14],Potency [15],Potency [16],max activation [17]
C=C[Si](OC)(OC)OC,inactive,inactive,inactive,inactive,inactive,inactive,inactive,inactive,inactive,inactive,inactive,inactive,inactive,inactive,,,
CC(C)(O)C(=O)c1ccc(OCCO)cc1,inactive,,inactive,inactive,inactive,inactive,inactive,inactive,inactive,inactive,inactive,inactive,inactive,inactive,inactive,inactive,
CSc1nc(NC2CC2)nc(NC(C)(C)C)n1,inactive,inactive,inactive,inactive,inactive,,inactive,,,inactive,inactive,inactive,inactive,,,,
O=C(O)/C=C/c1ccc(Cn2ccnc2)cc1,inactive,inactive,inactive,inactive,inactive,inactive,inactive,inactive,inactive,inactive,,inactive,inactive,,,,-1.1%
NC(=O)Nc1nc2ccccc2[nH]1,inactive,inactive,inactive,inactive,inactive,,inactive,,,inactive,inactive,inactive,inactive,inactive,,inactive,
Nc1ccc2cc(S(=O)(=O)O)ccc2c1,inactive,inactive,inactive,inactive,inactive,inactive,inactive,inactive,inactive,inactive,inactive,inactive,inactive,inactive,,,
Nc1cc(N)cc(C(=O)O)c1,inactive,inactive,inactive,inactive,inactive,inactive,inactive,,,inactive,inactive,inactive,inactive,inactive,,34.4 µM (active),
CCn1c(=O)c2c(nc(/C=C/c3ccc(OC)c(OC)c3)n2C)n(CC)c1=O,inactive,inactive,,,inactive,inactive,inactive,inactive,inactive,inactive,inactive,,inactive,inactive,inactive,26.6 µM (active),
CC(C)c1cccc(C(C)C)c1N,inactive,,inactive,inactive,inactive,inactive,inactive,inactive,inactive,inactive,inactive,inactive,inactive,inactive,inactive,inactive,
